Each structure is given as a SMILES string. Out of some 16,000 compounds screened, about 5,700 (36%) were called active. Inconclusive results (about 24%) are left out. This is one part of the list. Values without a mark were called inactive. Calls follow the shape of the dose curve; as a rule, active = well fitted curve in the direction sought with a large enough effect; inconclusive = small, poorly fitted or top-dose-only effect, or effect the other way; inactive = no such curve, though single readings can be large or run the other way.
% is scaled to controls: 0 for no effect and ±100 for the full control effect.

In this assay the target is Cytochrome P450 1A2 (Homo sapiens) (UniProt P05177). In words: Cytochrome panel assay with activity outcomes. The following applies: recombinant CYP, pro-luciferin dealkylation, luminescence, p450-cyp1a2; series mostly up to 57.1 µM.
Sequence of Cytochrome P450 1A2 (Homo sapiens) (P05177 whole entry, looked up): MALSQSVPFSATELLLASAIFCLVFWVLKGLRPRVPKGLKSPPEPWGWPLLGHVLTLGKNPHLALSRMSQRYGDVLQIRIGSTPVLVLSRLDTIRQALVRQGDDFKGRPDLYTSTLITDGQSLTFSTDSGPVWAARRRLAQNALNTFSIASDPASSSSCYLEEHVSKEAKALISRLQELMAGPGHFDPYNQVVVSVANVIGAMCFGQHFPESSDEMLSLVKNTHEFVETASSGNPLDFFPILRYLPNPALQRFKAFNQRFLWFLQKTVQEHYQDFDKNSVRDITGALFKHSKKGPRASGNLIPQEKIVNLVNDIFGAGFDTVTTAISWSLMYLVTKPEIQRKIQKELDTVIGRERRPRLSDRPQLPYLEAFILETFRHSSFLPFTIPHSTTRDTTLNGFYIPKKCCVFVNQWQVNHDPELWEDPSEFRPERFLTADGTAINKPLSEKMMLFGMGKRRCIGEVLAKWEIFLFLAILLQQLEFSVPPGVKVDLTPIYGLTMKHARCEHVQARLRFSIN
For the molecule `Cc1nc2c(c(-c3ccccc3)c1C#N)C(=O)c1ccccc1-2`, the AC50 was 0.2 µM (active).

For `Cc1cc(C)nc(SCC(=O)N/N=C\c2sccc2C)n1`, the AC50 was 12.6 µM (active).

Consider `CCSc1nnc(-c2ccc(Cl)cc2)c2ccccc12`, for which the AC50 was 7.08 µM (active).

As for `c1cncc(-c2ccc3ncnc(NCCN4CCOCC4)c3c2)c1`, the AC50 is 1 µM (active).

Regarding `c1ccc(Nc2ncnc3ccc(-c4cccnc4)cc23)cc1`, the AC50 is 0.0794 µM (active).

Regarding `COc1ccc(NC(=O)C(c2ccc(OC)cc2)N(C)C(=O)CNC(C)=O)cc1` (centres undefined), the AC50 entry was “inactive”.

With `COc1ccccc1-c1nccc(NCc2cccc(C)c2)n1`, the AC50 is 0.631 µM (active).

As to `CCN(CC)CCCN(Cc1cc2ccc(C)c(C)c2[nH]c1=O)C(=O)NC1CCCCC1`, the AC50 entry is “inactive”.

Turning to `Cc1nc(N=Nc2ccc(S(=O)(=O)O)cc2S(=O)(=O)O)c(COP(=O)(O)O)c(C=O)c1O`, the AC50 result was “inactive”.

`COC(=O)C1=C(C)Nc2ncnn2C1c1cccnc1` (centres undefined): the AC50 result was “inactive”.

For `COc1ccccc1CNc1nc(-c2ccc(N(C)C)cc2)nc2ccccc12`, the AC50 was 2.51 µM (active).

In the case of `C/C(CCc1ccc2c(c1)OCO2)=N\N=C1\NC(=O)CC(C(=O)Nc2ccccc2)S1` (centres undefined), the AC50 was 15.8 µM (active).

In the case of `CCOC(=O)c1cc(CC)sc1NC(=O)c1cc(OCC)c(OCC)c(OCC)c1`, the AC50 entry was “inactive”.

On to `O=c1c(-c2cccs2)nc2cnc(Oc3cccc(Cl)c3)nc2n1C[C@H]1CCCO1`, for which the AC50 was 3.16 µM (active).

For the molecule `O=C1CSC(c2ccccn2)N1c1ccc(Cl)c(Cl)c1` (centres undefined), the AC50 was 10 µM (active).

As to `Cc1cc2c(ncn2Cc2ccccc2)c([N+](=O)[O-])c1C`, the AC50 is 5.62 µM (active).

For `Nc1c(-c2cccs2)cnn1-c1nc(-c2ccc(F)cc2)cs1`, the AC50 is 0.447 µM (active).

As to `Nc1ccc(S(=O)(=O)c2ccc(NC(=O)c3cccnc3)cc2)cc1`, the activity, negative = inhibition was -21.1% [at 2.29 µM].

`COc1ccccc1CN1C(=O)c2ccncc2C1=O`: the AC50 was 14.1 µM (active).

For `O=C(NNC(=O)c1ccccc1-n1cccc1)c1ccccc1`, the AC50 entry was “inactive”.

For the molecule `c1ccc([C@H](CCN2CCCC2)c2ccccn2)cc1`, the activity, negative = inhibition is -14.8% [at 11.4 µM].

Take `O=C(Oc1ccccc1)N1CCC2(CC1)CCN(c1ccncc1)CC2`: the AC50 entry is “inactive”.

In the case of `O=C(O)c1ccccc1-c1ccccc1C(=O)Nc1ccccc1`, the AC50 result is “inactive”.

For `Cc1ccccc1NC(=O)OCc1cn(-c2ccc(Cl)cc2)nn1`, the AC50 was 0.447 µM (active).

On to `CC(C)CCn1nnnc1C(c1ccc(F)cc1)N1CCN(C(=O)c2ccco2)CC1` (centres undefined), for which the AC50 result is “inactive”.

Take `O=C1C[C@H]2C(=O)[C@@H]1[C@@H](C(=O)O)[C@H]2C(=O)O`: the activity, negative = inhibition was -11% [at 11.4 µM].

As to `c1ccc2c(N3CCNCC3)nc(-c3ccc4c(c3)OCO4)nc2c1`, the AC50 is 12.6 µM (active).

As to `O=C(O)/C=C\c1ccc(O)c(O)c1`, the AC50 result is “inactive”.

For `Cc1ccccc1CS(=O)(=O)CCC(=O)NCCCN1CCN(c2ccccc2F)CC1`, the AC50 result is “inactive”.

In general, AC50 refers to the concentration giving half of the maximal activity seen.

Values taken from PubChem BioAssay AID1851 (National Center for Advancing Translational Sciences (NCATS), 2009).
